High-throughput results deposited in PubChem BioAssay by National Center for Advancing Translational Sciences (NCATS).
This is a sample that favours compounds with a hit; in the whole collection about 0.95% have one here.
Tb PYK inh – blocks Trypanosoma brucei pyruvate kinase. TbPYK enzyme, Kinase-Glo Plus ATP luminescence, 45 min. Potency, µM (series often up to 76.8 µM), without a hit: at the top dose activity, negative = inhibition, actives largely listed as inhibitors. actives 0.12% (n = 410,000). AID 624173; note: potency is the fitted concentration of half-maximal effect; % is set by controls: 0 for no effect and ±100 for the full control effect; nearly all actives have a fitted effect of over 50% in size
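Screened from lowest to highest concentration, compounds were pinned into TbPYK/substrate mixtures, and ADP (130 uM final) was added. Plates sat at room temperature for 45 min prior to Kinase-Glo Plus detection by luminescence.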
RE007 growth inh – less growth of the S. pombe RE007 Vpr strain | S. pombe RE007 Vpr strain, BacTiter-Glo ATP luminescence, 24 h | Potency, µM (top dose mostly 92.2 µM), for inactives: at the highest dose activity change, negative = less growth, most hits filed as inhibitors | actives 0.21% (n = 360,000); active = well fitted falling curve with a large enough effect; inconclusive = small, poorly fitted or top-dose-only effect; inactive = no such curve, though single readings can be large or run the other way; note: potency is the fitted concentration of half-maximal effect; % is set by controls: 0 for no effect and ±100 for the full control effect; nearly all actives have a fitted effect of over 50% in size
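Fission yeast RE007 carrying one integrated HIV-1 vpr copy, seeded at OD 0.01 in PMG+AL medium with 23 nL pinned compound. Grown 24 h at 30 degrees; viability read by BacTiter-Glo luminescence after 5 min.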
LmPK inhibitor – inhibitors of Leishmania mexicana pyruvate kinase; Q27686; purified LmPK, Kinase-Glo ATP luminescence, 1 h; Potency, µM (titrated, usually from 57.5 µM), for the others: top-dose activity change, negative = inhibition, actives largely listed as inhibitors; actives 0.37% (n = 290,000); note: potency is the fitted concentration of half-maximal effect; % is set by controls: 0 for no effect and ±100 for the full control effect
Target sequence (Q27686 whole entry, looked up): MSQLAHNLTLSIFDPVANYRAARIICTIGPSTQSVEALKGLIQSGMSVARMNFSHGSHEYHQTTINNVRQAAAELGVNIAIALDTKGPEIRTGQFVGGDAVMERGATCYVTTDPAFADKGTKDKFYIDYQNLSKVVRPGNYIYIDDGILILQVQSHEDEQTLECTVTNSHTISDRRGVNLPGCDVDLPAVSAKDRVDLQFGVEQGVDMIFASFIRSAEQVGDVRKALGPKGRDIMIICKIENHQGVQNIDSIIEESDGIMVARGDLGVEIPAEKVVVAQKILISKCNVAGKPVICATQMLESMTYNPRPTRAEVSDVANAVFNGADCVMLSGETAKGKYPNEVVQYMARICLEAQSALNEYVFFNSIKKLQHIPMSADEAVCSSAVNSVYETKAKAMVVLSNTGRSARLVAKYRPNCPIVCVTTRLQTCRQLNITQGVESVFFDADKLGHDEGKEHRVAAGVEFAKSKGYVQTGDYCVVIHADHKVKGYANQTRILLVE
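qHTS format; LmPK 0.1 nM; substrates PEP 0.5 mM and ADP 0.1 mM. One-hour room-temperature incubation, then coupled luciferase luminescence; 0.5 nM enzyme wells mark activation.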
Giardia FBPA inh-1 – blocks Giardia fructose-bisphosphate aldolase activity | purified Giardia FBPA | Potency, µM (highest dose often 59.6 µM), for the others: top-dose activity, negative = inhibition, actives largely listed as inhibitors | A8B2U2 | actives 0.71% (n = 290,000); note: potency is the fitted concentration of half-maximal effect; % is set by controls: 0 for no effect and ±100 for the full control effect; nearly all actives have a fitted effect of over 55% in size
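40 nM FBPA preincubated 10 min at RT with compound (up to 57.5 uM final), then substrate plus GAPDH/TPI/NAD/arsenate coupling and diaphorase/resazurin added. Fluorescence read after 20 min at RT, 525/598 nm.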
LmPK confirm – Blocks LmPK activity, confirmation assay; shares compounds with LmPK inhibitor; purified LmPK, Kinase-Glo ATP luminescence, 1 h; Potency, µM (series often up to 57.5 µM), for inactives: top-dose activity change, negative = inhibition, hits mostly inhibitors; actives 40% (n = 150); AID 2559;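 active = compounds giving a full or partial concentration-response curve, as inhibitors or activators; inconclusive = weak, top-dose-only or unclear curve responses; inactive = no response at any tested dose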
Giardia growth – inhibitors of Giardia lamblia growth; actives 5% (n = 1,500); Giardia lamblia trophozoite growth inhibition; shares compounds with Giardia FBPA inh-1; Potency, µM (top dose mostly 57.5 µM), for inactives: top-dose activity change, negative = inhibition, hits mostly inhibitors;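 note: potency is the fitted concentration of half-maximal effect; trophozoites exposed to compound for 48 h at 37 °C; % is set by controls: 0 for no effect and ±100 for the full control effect; nearly all actives have a fitted effect of over 70% in size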
Mammalian tox – toxic to mammalian cells in Giardia aldolase counter-screen. shares compounds with Giardia FBPA inh-1. actives 4% (n = 1,500). mammalian cell viability counter-screen, qHTS. Potency, µM (top dose mostly 57.5 µM), for the others: at the highest dose viability change, negative = toxicity, most hits filed as inhibitors;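 note: Chinese hamster ovary cells used as mammalian cytotoxicity surrogate; viability measured as cellular ATP by luminescence; potency is the fitted concentration of half-maximal effect; compound exposure lasted 48 h before reading; % is set by controls: 0 for no effect and ±100 for the full control effect; nearly all actives have a fitted effect of over 60% in size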
Giardia FBPA inh-2 – confirmation of Giardia fructose-bisphosphate aldolase inhibitors; shares compounds with Giardia FBPA inh-1; purified Giardia aldolase enzyme activity, qHTS; Potency, µM (titrated, usually from 57.5 µM), for inactives: at the top dose activity change, negative = inhibition, most hits filed as inhibitors; actives 5% (n = 1,500); note: potency is the fitted concentration of half-maximal effect; % is set by controls: 0 for no effect and ±100 for the full control effect; nearly all actives have a fitted effect of over 45% in size
Rabbit aldolase – rabbit FBP aldolase inhibition by Giardia aldolase hits; actives 4% (n = 1,500); Rabbit muscle FBPA enzyme inhibition, selectivity counter-screen; Potency, µM (series often up to 57.5 µM), for the others: at the highest dose activity, negative = inhibition, most hits filed as inhibitors; shares compounds with Giardia FBPA inh-1; AID 2794; note: potency is the fitted concentration of half-maximal effect; % is set by controls: 0 for no effect and ±100 for the full control effect; nearly all actives have a fitted effect of over 60% in size
Target sequence (P00883 whole entry, looked up): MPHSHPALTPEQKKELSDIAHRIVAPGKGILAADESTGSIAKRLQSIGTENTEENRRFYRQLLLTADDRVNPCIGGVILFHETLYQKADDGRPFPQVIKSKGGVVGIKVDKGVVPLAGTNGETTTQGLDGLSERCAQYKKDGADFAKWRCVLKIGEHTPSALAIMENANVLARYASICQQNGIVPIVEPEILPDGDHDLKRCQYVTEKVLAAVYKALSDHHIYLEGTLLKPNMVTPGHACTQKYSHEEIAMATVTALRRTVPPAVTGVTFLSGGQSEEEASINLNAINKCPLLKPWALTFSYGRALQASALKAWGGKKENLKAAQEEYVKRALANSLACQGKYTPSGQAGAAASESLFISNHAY
GAPDH counter – counter-screen for Giardia aldolase inhibitors: GAPDH coupling enzyme; shares compounds with Giardia FBPA inh-1; GAPDH coupling enzyme counterscreen, biochemical, qHTS; Potency, µM (top dose mostly 57.5 µM), without a hit: at the top dose activity change, negative = inhibition, hits mostly inhibitors; actives 6% (n = 1,500); AID 2795; note: potency is the fitted concentration of half-maximal effect; % is set by controls: 0 for no effect and ±100 for the full control effect; nearly all actives have a fitted effect of over 55% in size
Active calls of the source: *; ? = inconclusive; . = no result shown; ! = not confirmed by another sample; [ ] = dose if it differs, or a comment. Unless noted, calls come from the whole dose curve; as a rule, active = well fitted curve in the direction sought with a large enough effect; inconclusive = small, poorly fitted or top-dose-only effect, or another doubt; inactive = no such curve, though single readings can be large; an effect the other way counts as inactive or inconclusive.

SMILES	Tb PYK inh	RE007 growth inh	LmPK inhibitor	Giardia FBPA inh-1	Giardia growth	Mammalian tox	Giardia FBPA inh-2	Rabbit aldolase	GAPDH counter	others
COc1ccc(-c2nn(CCC(=O)O)cc2/C=N/NC(N)=S)cc1	-6%	9%	-1%	16µM*	3%[10.4 µM]	18%	1%	2%	11%
CC(C)(C)c1ccc(OCC(O)CN2CCN(C(=O)c3ccccc3)CC2)cc1 (stereo not given)	13%	-2%	2%	14µM*	-12%	-17%	-8%	-13%	-2%
CC(C(=O)Nc1ccccc1C(F)(F)F)N1CCN(C)CC1 (stereo not given)	3%	-4%	3%	16µM*	-7%[10.4 µM]	9%	4%	-3%	13%
COc1ccc(CNc2ncc(-c3ccc(F)cc3)n2C)c2ccccc12	18%	3%	-7%	?	.	.	.	.	.
COc1cc2c(cc1OC)n(Cc1cccc(C(F)(F)F)c1)c(=O)n1nc(-c3ccccc3)nc21	-7%	.	.	.	.	.	.	.	.
COc1ccc2[nH]cc(CCNc3ccnc(-c4ccc(N(C)C)cc4)n3)c2c1	.	.	.	-9%	.	.	.	.	.
CC(=O)Nc1nc(C)nc(-c2ccccc2)c1C(C)=O	-2%	16%	0%	16µM*	23%	-7%	3%	9%	10%
CC(=O)[C@@]1(O)CC[C@H]2[C@@H]3C=C(Cl)C4=CC(=O)CC[C@]4(C)[C@H]3CC[C@@]21C	2%	.	.	.	.	.	.	.	.
N#CCCN(CCC#N)S(=O)(=O)c1ccc(C(=O)Nc2nnc(C3=COCCO3)o2)cc1	3%	2%	2%	16µM*	?	15%	5%	16%	2%
C=CCSc1ncnc2c1oc1nc3c(cc12)COC(C)(C)C3	4%	-3%	6%	-1%	.	.	.	.	.
CCC1(c2cnc[nH]2)Cc2ccccc2C1	-9%	.	.	.	.	.	.	.	.
CCNC(=O)CCSc1nnc(-c2ccc(O)cc2)o1	-15%	.	.	.	.	.	.	.	.
Cc1ccc(S(=O)(=O)c2cnc(SCC(=O)Nc3ccccc3C(F)(F)F)[nH]c2=O)cc1C	5%	.	.	.	.	.	.	.	.
CCN(c1ccccc1)S(=O)(=O)c1ccc(C(=O)Nc2nnc(C3CC3)o2)cc1	3%	1%	4%	8.9µM*	45µM*	-19%	-1%	12%	5%
Cc1ccc(S(=O)(=O)/N=C2/C=C(Sc3ncn[nH]3)C(=O)c3ccccc32)cc1	7.9µM*	?	7.1µM*	0.45µM*	7.1µM*	20µM*	2.5µM*	10µM*	3.2µM*	LmPK confirm=4.6µM*
COc1ccc(NC(=O)CC(NCc2ccccn2)C(=O)O)cc1 (stereo not given)	0%	15%	0%	11µM*	20%	10%	14%	-12%	-11%
Cc1cc(NCc2ccncc2)ccc1Br	1%	-8%	-3%	22µM*	26%	-6%	-5%	-6%	2%
O=C(c1ccco1)N1CCC2(CC1)CN(c1ccccn1)C2	2%	.	.	-2%	.	.	.	.	.
CCOc1ccccc1CN1CCC(N2CCOCC2)CC1	-7%	-13%	-5%	8.9µM*	21%[38.3 µM]	-13%	?	13%	-8%
CCOC(=O)CNS(=O)(=O)c1cc(-c2nn(C)c(=O)c3ccccc23)ccc1C	-10%	11%	2%	-12%	.	.	.	.	.	LmPK confirm=7%
CCc1ccc(CN2CCN(C(=O)c3ccco3)CC2)cc1	5%	7%	2%	28µM*	10%	11%	9%	1%	11%
O=C1C(Cl)=C(NC(=O)c2ccccc2)C(=O)C(Cl)=C1NC(=O)c1ccccc1	?	3%	1.1µM*	5.6µM*	-12%	?	0.79µM*	3.5µM*	1.4µM*	LmPK confirm=?
Cc1cc(C)nc(N/N=C/c2ccccc2OCC(=O)O)n1	-4%	-2%	0%	5µM*	10%[38.3 µM]	-3%	-1%	-2%	-14%
CCC1CCCCN1S(=O)(=O)c1ccc(C(=O)Nc2nnc(C3CC3)o2)cc1 (stereo not given)	4%	7%	7%	25µM*	11%[10.4 µM]	-16%	6%	13%	7%
CNc1nc(-c2ccccc2)[n+](-c2ccc(C)cc2)s1	?	1%	22µM*	13µM*	?	-15%	?	10µM*	6%
SMILES	Tb PYK inh	RE007 growth inh	LmPK inhibitor	Giardia FBPA inh-1	Giardia growth	Mammalian tox	Giardia FBPA inh-2	Rabbit aldolase	GAPDH counter	others
C=CCC(NCc1ccccc1)c1ccc(OC)cc1 (stereo not given)	-18%	-10%	-1%	14µM*	19%	4%	3%	8%	8%
CCCS(=O)(=O)N1CC(=O)N(c2cccc(Cl)c2)C(C)(C(=O)NC2CCCCC2)C1 (stereo not given)	4%[15.4 µM]	.	.	.	.	.	.	.	.
CC1=NN(c2nc3ccccc3[nH]2)C(=O)/C1=C/N(C)C	?	7.9µM*	14µM*	16µM*	40µM*	4.5µM*	3%	-1%	-14%	LmPK confirm=7.3µM*
Cc1cc(C)c2nc(-c3ccccn3)cc(C(=O)NCCc3ccc(S(N)(=O)=O)cc3)c2c1	-16%	14%	9%	18µM*	3%[10.4 µM]	-1%	-1%	3%	15%
NC(=S)N/N=C/c1cn(CCC(=O)O)nc1-c1cccc(Br)c1	3%	1%	2%	?	.	.	.	.	.
CC1=NOC(=O)/C1=C\c1ccc(-c2ccc(Br)cc2C(=O)O)o1	-23%	-14%	10%	5µM*	-17%[38.3 µM]	-1%	-12%	-10%	-7%
C/C(CCC1CC(C)(C)OC1=O)=N\NC(N)=S (stereo not given)	7%	-25%	-5%	18µM*	43%	-12%	7%	4%	6%
CN(c1ccccc1)S(=O)(=O)c1ccc(C(=O)Nc2nnc(C3CC3)o2)cc1	-3%	-1%	7%	4.5µM*	-14%[38.3 µM]	?	-4%	7%	-6%
O=C(O)CSc1c(O)c2ccccc2[nH]c1=O	-15%	-15%	0%	18µM*	?	1%	-18%	-20%	-18%
CCCNC(=O)c1csc(Nc2cccc3ccccc23)n1	-8%	-3%	5%	-5%	.	.	.	.	.
CCC(C)(C)C1CCC(=NNc2nc3ccccc3[nH]2)CC1 (stereo not given)	-3%	-3%	-2%	1%	.	.	.	.	.
CNC(=O)CN1C(=O)c2cccc3cccc1c23	-4%	9%	1%	-6%	.	.	.	.	.
CCOC(=O)N1CCc2c(sc3c2c(=O)n(-c2ccc(Cl)cc2)c(=O)n3CC(=O)Nc2ccccc2)C1	-7%	.	.	.	.	.	.	.	.
